Consider nine molecules from PubChem BioAssay.

The list shows a part of the results. Calls of active or inactive are those of the source.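 The calls were made as follows, unless noted: active = mean inhibition above about 50% in the one-dose retest (limit read from the data); inactive = the rest.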

Assay [1] deals with Protein Mdm4 (Homo sapiens) + E3 ubiquitin-protein ligase Mdm2 (Homo sapiens) (UniProt O15151+Q00987). In words: human Mdm2/MdmX binding disruption – cell-based, luminescence, single concentration, set 2, confirmation (AID 504601;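 active = mean inhibition of the luminescence signal across two replicates at or above 26 percent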). The following applies: SaOS-2 split-luciferase Mdm2/MdmX complementation, at 8 µM, stronger effect = higher value.
Assay [2] has as its target Sentrin-specific protease 8 (Homo sapiens) (UniProt Q96LD8). In words: human SENP8 peptidase blockers, hit retest – biochemical, luminescence, single concentration, confirmation (AID 488912;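 active = mean inhibition across replicates above about 50%, limit read from the data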). Conditions: Recombinant SENP8, Z-RLRGG-aminoluciferin luminescence, 60 min; at 12.5 µM; stronger effect = higher value.
Assay [3] has as its target Sentrin-specific protease 6 (Homo sapiens) (UniProt Q9GZR1). In words: inhibition of human SENP6 catalytic domain – biochemical, luminescence, single concentration, confirmation (AID 488915). The following applies: recombinant SENP6, Z-RLRGG-aminoluciferin luminescence; at 12.5 µM; stronger effect = higher value.
The target of assay [4] is Sentrin-specific protease 7 (Homo sapiens) (UniProt Q9BQF6). In words: human SENP7 peptidase blockers, hit retest – biochemical, luminescence, single concentration, confirmation (AID 488917). The following applies: recombinant SENP7, Z-RLRGG-aminoluciferin luminescence, 40 min; at 12.5 µM; stronger effect = higher value.
The target in a further assay is Caspase-3 (Homo sapiens) (UniProt P42574). In words: human caspase-3 activity blockade, out-of-family – biochemical, single concentration, selectivity assay for SENP inhibitor project, confirmation (AID 488918;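 active = mean inhibition above about 50%, limit read from the data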;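 also: plate controls were enzyme with DMSO for no effect and wells without caspase-3 for full effect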). Conditions: purified caspase-3, Z-DEVD-aminoluciferin luminescence, 60 min; at 12.5 µM; stronger effect = higher value.
Assay [5] can be described thus: Ultra-Glo luciferase signal interference – biochemical, single concentration, SENP8 reaction pre-completed, artefact control for SENP inhibitor project, confirmation (AID 488919;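 active = mean inhibition above about 50% when retested at one dose, limit read from the data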;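 also: plate controls were DMSO wells with completed reaction for no effect and substrate without enzyme for full effect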). Conditions: Pre-incubated SENP8/Z-RLRGG-aminoluciferin, luciferase luminescence interference; at 12.5 µM; stronger effect = higher value.
Assay [6] has as its target Tumor necrosis factor receptor superfamily member 10B (Homo sapiens) (UniProt O14763). In words: viability loss of caspase-8 NB7 cells with TRAIL – with/without TRAIL, luminescence panel, confirmation (AID 651596; in the data active = activity above about 50%). The following applies: NB7 neuroblastoma + caspase-8, TRAIL sensitization, NB7 Caspase-8, with TRAIL, mean of runs, at 10 µM, stronger effect = higher value.
Test in assay [7]: as above
The following applies: NB7 neuroblastoma + caspase-8, without TRAIL, NB7 Caspase-8, without TRAIL, mean of runs, at 10 µM.

Assay [8] is described as follows: NF-kB reporter suppression in CF airway cells – cell-based, GFP fluorescence, single concentration, confirmation (AID 602472; in the data active = inhibition above about 40%;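 also: stimulus PAF is a Pseudomonas aeruginosa filtrate and not platelet activating factor; plate controls were DMSO wells with stimulus for no effect and unstimulated DMSO wells for full effect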). The following applies: KKLEB CF airway cells, PAF-induced NF-kB-GFP fluorescence, overnight; at 5 µM; stronger effect = higher value.
Assay [9] can be described thus: NFkB reporter suppression in cystic fibrosis bronchial cells – cell-based, uHTS hits, panel, cytotoxicity readout, dose response (AID 624344). The following applies: CF bronchial epithelial cells, PAF-induced NFkB reporter inhibition, with PAF, run 1; at 79 µM (top of the series) unless noted.
Test in assay [10]: as above
The following applies: CF bronchial epithelial cells, PAF-induced NFkB reporter inhibition, with PAF, run 2; at 79 µM (top of the series) unless noted.

Assay [11] can be described thus: Brca1-Bard1 BiLC signal decrease – luminescence, single concentration, counter-screen for Mdm2/MdmX interaction inhibitor project, confirmation (AID 504668; call rule not given here). Conditions: Brca1/Bard1 bimolecular luciferase complementation counterscreen, at 8 µM, stronger effect = higher value. On the technique in general: A counterscreen serves to expose hits that act by an unwanted route or on another target.

Assay [12] can be described thus: inhibition of PEG-3 promoter luciferase signal – cell-based, HeLa, luciferase reporter, single concentration, confirmation (AID 602417;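 active = at 20 µM dose, 40% or more inhibition averaged across four replicates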). The following applies: HeLa PEG-Prom luciferase reporter, luminescence, overnight; at 20 µM; stronger effect = higher value.
A short description of assay [13]: HIF-2a driven luciferase blockers, single dose – luminescence, 786-0 RCC cells, confirmation (AID 651580;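 active = mean inhibition across four replicates of at least 40 percent at the single tested concentration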). Conditions: HIF-2a luciferase reporter luminescence, overnight, at 18.8 µM, stronger effect = higher value. (In general: In a reporter assay the amount or activity of a reporter protein is the signal.)
The nature of assay [14]: HIF-1a luciferase reporter signal reduction – MiaPaCa-2 cells, single concentration, counter-screen for HIF-2a inhibitor project, confirmation (AID 651589;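 active = mean inhibition of the reporter signal across four replicates at the single tested dose of 50% or more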). Conditions: MiaPaCa-2 HIF-1a luciferase reporter, desferoxamine, overnight; at 18.8 µM; stronger effect = higher value.
The target in assay [15] is PEG-3 (UniProt Q6IN02). In words: inhibition of PEG-3 promoter-driven reporter – cell-based, HeLa, luciferase, CREF/GAPDH counter-screen panel, dose response (AID 624167). Conditions: CREF/GAPDH counter-screens; HeLa PEG-Prom luciferase reporter, overnight, run 1, dose range 1, at 100 µM (top of the series) unless noted.
Assay [16] has as its target PEG-3 (UniProt Q6IN02). The assay is described as above. Conditions: CREF/GAPDH counter-screens; HeLa PEG-Prom luciferase reporter, overnight, run 2, dose range 1, at 100 µM (top of the series) unless noted.
Assay [17] relates to Rat fibroblasts (CREF). The description is as above. Conditions: CREF/GAPDH counter-screens; run 1, dose range 1, at 100 µM (top of the series).
In assay [18] the test system is Rat fibroblasts (CREF). The assay is described as above. Conditions: CREF/GAPDH counter-screens; run 2, dose range 1, at 100 µM (top of the series).
The target in assay [19] is Carboxy-terminal domain RNA polymerase II polypeptide A small phosphatase 1 (Homo sapiens) (UniProt Q9GZU7). In words: SCP1 melting temperature change from compounds – biophysical, differential scanning fluorimetry, orthogonal assay for Scp-1 inhibitor project, confirmation (AID 540329;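 active = substances whose mean melting-temperature shift, as a percentage of the reference inhibitor's shift, reaches about 5.3%, limit read from the data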;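 also: 0% = Tm of DMSO wells and 100% = Tm with sodium orthovanadate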). Conditions: Recombinant SCP1, Sypro Orange thermal shift Tm; at 40 µM; stronger effect = higher value. On the technique in general: DSF heats the sample and reads unfolding from a dye or from intrinsic fluorescence.
Sequence of Carboxy-terminal domain RNA polymerase II polypeptide A small phosphatase 1 (Homo sapiens) (Q9GZU7 76-261 limits assumed): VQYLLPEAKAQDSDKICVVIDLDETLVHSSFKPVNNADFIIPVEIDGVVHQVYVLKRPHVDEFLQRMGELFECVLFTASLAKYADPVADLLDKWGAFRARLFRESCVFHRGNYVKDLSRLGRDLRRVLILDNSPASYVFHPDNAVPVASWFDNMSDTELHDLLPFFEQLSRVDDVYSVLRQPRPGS

Sequence of Sentrin-specific protease 6 (Homo sapiens) (Q9GZR1 628-1112 limits assumed): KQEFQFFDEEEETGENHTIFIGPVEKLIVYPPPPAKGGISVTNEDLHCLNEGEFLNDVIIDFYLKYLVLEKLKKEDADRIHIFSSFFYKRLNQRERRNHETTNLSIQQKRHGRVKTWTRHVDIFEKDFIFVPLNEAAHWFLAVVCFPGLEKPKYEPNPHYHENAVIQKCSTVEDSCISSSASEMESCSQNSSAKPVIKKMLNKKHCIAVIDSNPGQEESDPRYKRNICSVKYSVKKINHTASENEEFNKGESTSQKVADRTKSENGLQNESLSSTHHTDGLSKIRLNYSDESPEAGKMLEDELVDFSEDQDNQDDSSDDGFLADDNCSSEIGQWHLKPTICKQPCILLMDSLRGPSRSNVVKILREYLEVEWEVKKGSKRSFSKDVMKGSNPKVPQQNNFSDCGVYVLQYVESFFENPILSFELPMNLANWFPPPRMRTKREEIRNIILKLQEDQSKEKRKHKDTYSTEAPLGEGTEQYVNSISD
Sequence of PEG-3 (Q6IN02 whole entry, looked up): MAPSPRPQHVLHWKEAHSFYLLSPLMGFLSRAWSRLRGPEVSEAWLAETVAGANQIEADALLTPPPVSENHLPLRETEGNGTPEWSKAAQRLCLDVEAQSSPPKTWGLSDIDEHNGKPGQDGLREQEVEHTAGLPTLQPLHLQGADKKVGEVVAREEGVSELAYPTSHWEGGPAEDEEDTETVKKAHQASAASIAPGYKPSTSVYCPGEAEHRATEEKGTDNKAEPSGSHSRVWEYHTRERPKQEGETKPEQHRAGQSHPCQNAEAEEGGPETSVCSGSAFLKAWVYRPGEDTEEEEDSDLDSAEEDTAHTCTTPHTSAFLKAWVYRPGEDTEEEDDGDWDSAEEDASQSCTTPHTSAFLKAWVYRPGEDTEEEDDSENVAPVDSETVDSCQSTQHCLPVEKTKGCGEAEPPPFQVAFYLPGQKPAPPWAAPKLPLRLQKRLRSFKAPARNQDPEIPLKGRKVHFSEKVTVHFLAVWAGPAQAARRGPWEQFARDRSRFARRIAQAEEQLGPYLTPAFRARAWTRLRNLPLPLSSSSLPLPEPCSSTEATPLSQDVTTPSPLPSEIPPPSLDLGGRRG
Sequence of Sentrin-specific protease 7 (Homo sapiens) (Q9BQF6 706-1050 limits assumed): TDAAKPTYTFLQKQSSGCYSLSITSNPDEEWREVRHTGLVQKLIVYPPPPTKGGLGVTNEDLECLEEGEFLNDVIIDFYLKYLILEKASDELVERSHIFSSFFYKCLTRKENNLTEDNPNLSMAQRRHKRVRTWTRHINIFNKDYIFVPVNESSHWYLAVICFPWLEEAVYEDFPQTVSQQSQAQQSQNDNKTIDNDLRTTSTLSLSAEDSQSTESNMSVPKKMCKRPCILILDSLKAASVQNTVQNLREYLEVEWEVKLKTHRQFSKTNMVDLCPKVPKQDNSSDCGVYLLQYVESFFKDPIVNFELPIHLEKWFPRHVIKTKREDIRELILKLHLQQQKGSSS
Sequence of Tumor necrosis factor receptor superfamily member 10B (Homo sapiens) (O14763 whole entry, looked up): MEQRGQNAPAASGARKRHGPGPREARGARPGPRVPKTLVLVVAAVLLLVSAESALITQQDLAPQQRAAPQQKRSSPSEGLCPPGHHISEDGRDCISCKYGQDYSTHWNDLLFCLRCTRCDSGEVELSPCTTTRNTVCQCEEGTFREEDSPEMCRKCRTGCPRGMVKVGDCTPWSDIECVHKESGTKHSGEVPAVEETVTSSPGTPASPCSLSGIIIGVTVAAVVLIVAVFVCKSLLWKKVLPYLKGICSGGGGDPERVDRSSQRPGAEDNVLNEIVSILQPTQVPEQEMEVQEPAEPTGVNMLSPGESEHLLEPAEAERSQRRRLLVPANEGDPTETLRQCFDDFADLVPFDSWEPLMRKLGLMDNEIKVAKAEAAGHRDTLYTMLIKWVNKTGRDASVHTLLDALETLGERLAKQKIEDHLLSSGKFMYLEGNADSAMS
Sequence of Sentrin-specific protease 8 (Homo sapiens) (Q96LD8 whole entry, looked up, the tested form may be a part): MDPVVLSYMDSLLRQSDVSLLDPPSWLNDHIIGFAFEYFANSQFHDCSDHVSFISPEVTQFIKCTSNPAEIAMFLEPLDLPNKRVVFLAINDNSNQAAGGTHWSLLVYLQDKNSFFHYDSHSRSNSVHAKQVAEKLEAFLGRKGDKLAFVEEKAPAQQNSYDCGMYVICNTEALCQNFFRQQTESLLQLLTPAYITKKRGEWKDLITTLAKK
Sequence of Caspase-3 (Homo sapiens) (P42574 28-227 limits assumed): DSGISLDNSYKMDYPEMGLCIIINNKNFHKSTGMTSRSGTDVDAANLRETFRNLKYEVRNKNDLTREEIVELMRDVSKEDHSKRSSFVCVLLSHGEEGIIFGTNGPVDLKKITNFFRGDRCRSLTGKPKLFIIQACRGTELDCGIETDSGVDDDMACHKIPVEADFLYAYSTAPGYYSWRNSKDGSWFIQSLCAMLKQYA
Sequence of Protein Mdm4 (Homo sapiens) + E3 ubiquitin-protein ligase Mdm2 (Homo sapiens) (O15151 whole entry, looked up): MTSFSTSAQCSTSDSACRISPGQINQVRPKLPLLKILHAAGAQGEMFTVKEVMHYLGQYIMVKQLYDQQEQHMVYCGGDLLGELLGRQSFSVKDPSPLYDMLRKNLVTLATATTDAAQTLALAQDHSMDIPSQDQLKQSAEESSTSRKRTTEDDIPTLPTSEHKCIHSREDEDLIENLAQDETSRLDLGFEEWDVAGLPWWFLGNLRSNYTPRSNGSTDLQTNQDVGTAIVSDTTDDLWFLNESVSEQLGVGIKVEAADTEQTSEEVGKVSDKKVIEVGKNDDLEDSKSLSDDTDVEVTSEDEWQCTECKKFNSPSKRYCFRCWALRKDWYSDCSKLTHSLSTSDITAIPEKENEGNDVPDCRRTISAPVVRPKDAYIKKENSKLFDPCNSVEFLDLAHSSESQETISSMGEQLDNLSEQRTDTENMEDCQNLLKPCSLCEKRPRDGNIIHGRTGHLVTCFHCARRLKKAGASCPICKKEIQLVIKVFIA
Sequence of Protein Mdm4 (Homo sapiens) + E3 ubiquitin-protein ligase Mdm2 (Homo sapiens) (Q00987 whole entry, looked up): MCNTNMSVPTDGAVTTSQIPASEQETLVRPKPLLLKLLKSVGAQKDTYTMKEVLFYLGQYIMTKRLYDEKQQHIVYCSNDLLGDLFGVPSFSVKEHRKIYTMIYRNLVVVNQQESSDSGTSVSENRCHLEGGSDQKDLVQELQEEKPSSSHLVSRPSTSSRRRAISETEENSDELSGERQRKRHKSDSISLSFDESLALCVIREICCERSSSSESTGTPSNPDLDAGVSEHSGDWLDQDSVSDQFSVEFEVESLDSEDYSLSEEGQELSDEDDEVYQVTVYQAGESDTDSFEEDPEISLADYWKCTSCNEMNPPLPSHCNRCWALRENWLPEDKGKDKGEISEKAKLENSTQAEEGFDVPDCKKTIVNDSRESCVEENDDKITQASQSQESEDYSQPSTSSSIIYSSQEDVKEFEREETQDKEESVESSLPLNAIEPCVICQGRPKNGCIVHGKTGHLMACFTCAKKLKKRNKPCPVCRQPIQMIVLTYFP

By inhibition is commonly meant the relative decrease from the control value, in per cent. On to `O=C(/C=C/Sc1ncn[nH]1)c1ccc(Cl)cc1`, for which the inhibition in assay [1] was 103% (active).

For `O=C(CSC(=S)N1CCOCC1)c1ccccc1`, the inhibition was 79.2% (active) in [2]; 77.6% (active) in [3]; 94.1% (active) in [4]; 88.1% (active) with Caspase-3 (Homo sapiens); 77% (active) in assay [5]. For the same molecule, the activity stood at 46.8% in assay [6] and 55.2% in assay [7].

Regarding `O=C(Nc1nnc(S(=O)(=O)N2CCCCCC2)s1)c1cccc(Br)c1`, the inhibition in [2] was 42.1% (inactive); in [3] it was 31.9% (inactive); in assay [4] it was 21.7% (inactive); with Caspase-3 (Homo sapiens), 28.6% (inactive); in assay [5], 29.4% (inactive); in assay [8] it was 77.4% (active). Further, the inhibition in [9] came to 83%; in [10], 68.3%.

`CN(c1ccc2nc3ccccc3c(=O)n2n1)C1CCCCC1`: the inhibition in assay [2] was 94.2% (active); in assay [3] it was 94.5% (active); in assay [4], 101% (active); with Caspase-3 (Homo sapiens), 96.3% (active); in assay [5], 77.2% (active); in [11] it was 27.7% (active). Besides, the inhibition was 78.8% (active) in assay [12]; 91.2% (active) in [13]; 97.8% (active) in assay [14]; 98.5% with PEG-3 [15]; 86.2% with PEG-3 [16]; 98.4% in the assay with Rat fibroblasts (CREF) [17]. For the same molecule, the inhibition in the assay with Rat fibroblasts (CREF) [18] was determined as 98.9%.

Take `Cc1ccc2nc(-c3ccc(Br)cc3)cn2c1`: the inhibition in assay [2] was 7.3% (inactive); in [3] it was 34.4% (inactive); in [4], 70% (active); in the assay with Caspase-3 (Homo sapiens) it was 51.5% (active); in [5], -8.6% (inactive); in assay [12], 49.5% (active). The inhibition with PEG-3 [15] turned out to be 101%; with PEG-3 [16] it was 88.9%; in the assay with Rat fibroblasts (CREF) [17] it was 93.6%; in the assay on Rat fibroblasts (CREF) [18], 85.5%.

With `CC[C@]1(C(=O)OC)[C@H]2C(=O)N(Cc3ccccc3)C(=O)[C@H]2[C@H]2CN=C(SCc3ccc(Cl)cc3)N21`, the inhibition in assay [1] was 103% (active).

With `CSc1ccc(/C=N/NC(=O)c2cccc(Cl)c2)cc1`, the inhibition in [2] was 36.6% (inactive); in [3], 96.5% (active); in assay [4] it was 44.1% (inactive); with Caspase-3 (Homo sapiens), 93.6% (active); in assay [5] it was 40.2% (inactive). Further, the thermal shift relative to vanadate control in assay [19] was 9.78% (active).

For the molecule `O=C(Nc1ccn(Cc2ccccc2)n1)c1n[nH]c([N+](=O)[O-])c1Cl`, the inhibition was 96.4% (active) in assay [2]; 97.3% (active) in [3]; 102% (active) in assay [4]; 96.2% (active) in the assay with Caspase-3 (Homo sapiens); 96.7% (active) in [5]. Further, the activity came to 64.8% in assay [6] and 63% in assay [7].

In the case of `CC(=C/c1ccccc1)/C=N/NC(=O)c1cc(C)oc1C`, the inhibition in assay [2] is 14.3% (inactive); in assay [3], 46.8% (inactive); in assay [4], 23.5% (inactive); in the assay with Caspase-3 (Homo sapiens), 86.4% (active); in [5] it was -2.7% (inactive). The figures for the activity in assay [6] and in [7] were 58.5% and 63.6%, respectively.
